Assay results from PubChem BioAssay (EPA / NIEHS).
Some compounds were tested as several samples or in several runs, with calls that do not always agree. The source made the active and inactive calls. Rule for the calls: active = hit-call score of the fitted dose curve at least 0.9, where 1 is the maximum; inactive = score below 0.9.

read-out: Monocyte Chemoattractant Protein-1 (MCP1), CCL2 (gene 6347); assay: BSK_IMphg_MCP1: BioMAP Diversity Plus: IMphg Assay for Monocyte Chemoattractant Protein-1 (MCP1) Biomarker Activity (AID 2284253); details: primary human endothelial cells with macrophages
Experimental: BSK_IMphg is a cell-based, multiplexed-readout assay that uses venular endothelial cells and macrophages, a human vascular primary cell, with measurements taken at 24 hours after chemical dosing in a microplate: 96-well plate.BSK_IMphg_MCP1 is an assay component measured in the BSK_IMphg assay. It measures MCP-1 antibody related to regulation of gene expression using ELISA technology.Data from the assay component BSK_IMphg_MCP1 was analyzed at the endpoint, BSK_IMphg_MCP1, in the positive analysis fitting direction relative to DMSO as the negative control and baseline of activity. Using a type of binding reporter, gain or loss-of-signal activity can be used to understand protein changes. To generalize the intended target to other relatable targets, this assay endpoint is annotated to the 'cytokine' intended target family, where the subfamily is 'chemotactic factor'.
The levels of cell surface (or secreted, indicated by the prefix "s") biomarker endpoints were measured by ELISA. Overt cytotoxicity to cells in confluent adherent cultures (all systems other than the BT system) was assessed by measuring total protein levels using sulforhodamine B (SRB) staining in parallel cultures at the time of biomarker measurements, indicated as SRB endpoints. For proliferation assays for adherent cell types, individual cell types are cultured at sub-confluence and relative cell numbers quantified by SRB staining at time points optimized for each system (48 h: 3C and CASM3C systems; 72 h: BT and HDF3CGF systems; 96 h: SAg system). SRB was performed by staining cells with 0.1% SRB after fixation with 10% TCA and reading wells at 560 nm.Viability and proliferation of PBMC (T cells) was quantified by Alamar Blue reduction for the SAg and BT systems. For PBMC viability (referred to as PBMC Cytotoxicity within the assay endpoint names), cells were plated (75,000/well in a 96-well plate) and then chemical samples added for 1 h before addition of activators, SEB and TSST-1 (20 ng/mL final concentration each). Cells were incubated for 90 h. Then, Alamar Blue (20 uL/well) (Invitrogen, Cat DAL1100) was added for 6 h, and the plates were read with a fluorescence microplate reader at 546/580 nm (excitation/emission). For PBMC proliferation, cells were plated and activated as above but incubated for only 16 h prior to addition of Alamar Blue. Plates were read after 6 h.

SMILES | AC50 | outcome
OCC(F)(F)OC(F)(F)C(F)(F)OC(F)(F)C(F)(F)OC(F)(F)F | 45.6 µM (active) | inactive
O=C(O)C(F)(F)OC(F)(F)C(F)(F)OC(F)(F)F |  | inactive
O=C(O)C=CC(F)(C(F)(F)F)C(F)(F)F |  | inactive
O=C(O)C(F)(F)C(F)(F)C(=O)O |  | inactive
O=S(=O)(F)C(F)(F)C(F)(F)C(F)(F)C(F)(F)C(F)(F)C(F)(F)C(F)(F)C(F)(F)F |  | inactive
OCC(F)(F)OC(F)(F)C(F)(F)OC(F)(F)C(F)(F)OC(F)(F)CO | 7.09 µM (active) | inactive
FC(F)(F)C(F)(C(F)(F)F)C(F)(F)C(F)(F)CC1CO1 (stereo unspecified) |  | inactive
O=C(O)C(F)(OC(F)(F)C(F)(F)C(F)(F)F)C(F)(F)F (stereo unspecified) |  | inactive
OCC(F)(F)OC(F)(F)C(F)(F)OC(F)(F)CO |  | inactive
CC(O)C(F)(F)C(F)(F)F (stereo unspecified) |  | inactive
O=C(O)C(F)(F)OC(F)(F)C(F)(F)OC(F)(F)C(=O)O |  | inactive
COC(=O)C(F)(F)C(F)(F)OC(F)(C(F)(F)F)C(F)(F)OC(F)=C(F)F (stereo unspecified) |  | inactive
NC(=O)C(F)(F)C(F)(F)F |  | inactive
C=CC(=O)OCC(F)(F)C(F)F |  | inactive
